Data published in PubChem BioAssay.
“And” between values parts separate entries of the source, which are not always exact repeats. Equal entries are not always repeated. Results filed as inconclusive are left out. The source made the active and inactive calls. Unless noted, cut-off not given; nearly all actives show AC50 up to about 26 µM.

What was measured:
[1] = differential killing of epithelial or mesenchymal cells, primary screen, imaging, PC-3E GFP, TEM4-18 mCherry, co-culture (AID 1345086;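 active means compounds killing one labelled cell type while sparing the other, by normalised counts and ratio limits, not self-fluorescent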;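 on all read-outs here: cells exposed to compound for 72 h before imaging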;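 on red/green cell ratio (normalised): normalised mesenchymal count divided by normalised epithelial count so high means epithelial killing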); settings: imaging cell counts, at 1 µM; for red/green cell ratio (normalised): actives lie on both sides, counts scaled to control wells, 1 = unselective
[2] = growth inhibition of DIPG glioma cells, dose response, cell-based, SU-DIPG-XVII, MIPE5.0, CellTiter-Glo, qHTS (AID 1347060); settings: SU-DIPG-XVII viability, CellTiter-Glo ATP luminescence;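 on AC50: cells exposed to compound for 48 hours before viability readout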
[3] = growth inhibition of DIPG glioma cells, dose response, cell-based, JHH-DIPG-1, MIPE4.0, CellTiter-Glo, qHTS (AID 1347062; cut-off not given, nearly all actives have AC50 up to about 27 µM;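 on AC50: cells exposed to compound for two days before readout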); settings: JHH-DIPG-1 viability, CellTiter-Glo ATP luminescence
[4] = growth inhibition of DIPG glioma cells, dose response, cell-based, SU-DIPG-IV, MIPE4.0, CellTiter-Glo, qHTS (AID 1347063; cut-off not given, nearly all actives have AC50 up to about 30 µM;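 further: compound exposure lasted 48 hours before the viability readout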); settings: SU-DIPG-IV viability, CellTiter-Glo ATP luminescence
[5] = growth inhibition of DIPG glioma cells, dose response, cell-based, SU-DIPG-XIII, MIPE5.0, CellTiter-Glo, qHTS (AID 1347064; cut-off not given, nearly all actives have AC50 up to about 23 µM;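 on AC50: cells exposed to compound for 48 hours before the viability read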); settings: SU-DIPG-XIII viability, CellTiter-Glo ATP luminescence
[6] = viability loss in pontine glioma line – cell-based, SU-DIPG-XXV, MIPE5.0, CellTiter-Glo, qHTS, dose response (AID 1347065); settings: CellTiter-Glo ATP luminescence;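 further: cells exposed to compound for 48 hours before ATP readout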
[7] = SU-DIPG-VI glioma cell viability, MIPE4.0 library, CellTiter-Glo luminescence, qHTS (AID 1347066; cut-off not given, nearly all actives have AC50 up to about 30 µM;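 further: cells exposed to compound for 48 hours before readout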); settings: CellTiter-Glo ATP luminescence
[8] = SU-DIPG-XXV glioma cell viability, MIPE5.0 library, qHTS (AID 1347068; cut-off not given, nearly all actives have IC50 up to about 30 µM;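 on IC50: cells exposed to compound for 48 hours before viability readout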)
[9] = JHH-DIPG-1 glioma cell viability, MIPE5.0 library, CellTiter-Glo luminescence, qHTS (AID 1347067); settings: JHH-DIPG-1 glioma viability, CellTiter-Glo ATP luminescence;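 further: cells exposed to compound for 48 hours before readout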
[10] = growth inhibition of DIPG glioma cells, dose response, cell-based, SU-DIPG-XIII, MIPE4.0, CellTiter-Glo, qHTS (AID 1347061; cut-off not given, nearly all actives have AC50 up to about 37 µM;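 further: cells exposed to compound for 48 hours before readout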); settings: SU-DIPG-XIII viability, CellTiter-Glo ATP luminescence
[11] = sensitizers of A549 cells to miR-34 induction, primary screen, imaging, A549 dox-inducible miR-34, nuclei and caspase counts (AID 1347080;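 active means compounds whose cell count with miR-34 switched on is under 0.7 times the count with it off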); settings: A549 miR-34 inducible, Hoechst nuclei count, 48 h
[12] = circadian clock period modulators, cell-based, LOPAC library, luminescence reporter (AID 2774; call rule not given here;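 further: values are relative to mean of DMSO wells on each plate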); settings: circadian reporter cells, at 7 µM, actives lie on both sides
[13] = liver-stage malaria parasite growth inhibition, primary screen, cell-based, HepG2, luciferase luminescence, HepG2 viability (AID 624349; in the data active means parasite load remaining mostly below about 12%, no sharp cut-off; inactive means mostly above about 10%;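 further: 100% = mean of DMSO negative control wells on the same plate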); settings: P. berghei liver stage in HepG2, luciferase luminescence, concentration not given here; parasite load remaining: stronger effect = lower value; viability: measured here: HepG2 viability without parasites
[14] = tested on: Hepatitis C virus NS3 helicase; test: HCV NS3 helicase inhibitors, primary screen, biochemical, fluorescence polarization, LOPAC1280 library (AID 687035; in the data active means inhibition above about 37%); settings: Purified HCV NS3 helicase, Cy5-dT15 ssDNA binding fluorescence polarization; stronger effect = higher value; concentration not given here
[15] = Cy5 fluorescence quenching or enhancement artefacts, artefact control for HCV NS3 helicase inhibitor project, biochemical, LOPAC1280 (AID 687037; call rule not given here); settings: Cy5-DNA-NS3h complex fluorescence interference counterscreen
[16] = tested on: Aerobactin synthetase IucA (Klebsiella pneumoniae); test: IucA aerobactin synthetase inhibitors, biochemical, Tocris library, absorbance (AID 1345561; call rule not given here;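 further: 100% = enzyme without compound and 0% = no enzyme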); settings: purified IucA enzyme assay, absorbance (OD) read-out; stronger effect = lower value;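 tested at 8 µM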
[17] = inhibitors of Cryptococcus chitosan production, flow cytometry, Cibacron Brilliant Red staining (AID 1347148; call rule not given here;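 further: compound exposure lasted three days at 37 degrees C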); settings: Cryptococcus neoformans chitosan, stronger effect = lower value; at 10 µM unless noted
[18] = phospholipid biosynthesis inhibitors in animal cells, primary screen, cell-based, LOPAC library, screen 4 (AID 1347384; call rule not given here); settings: phospholipid biosynthesis inhibition screen, at 10 µM
[19] = survival rescue of mitochondrial mutant cells in low glucose, primary screen, MELAS cybrids, Rieske KO mouse fibroblasts, CellTiter-Glo (AID 1508586;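 active means mean z-score across replicates of 1.96 or higher in either the MELAS or the Rieske mutant cell line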;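 further: z relative to plate mean and SD of compound and empty wells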)
[20] = viability rescue of complex I mutant cybrids, primary screen, cell-based, galactose medium, ATP luminescence (AID 1645843;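 active means z-score of at least 1.8 in each of two replicates, scored against plate mean and spread of sample wells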;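 further: positive z means more ATP and so rescue of galactose-driven cybrid death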); settings: complex I mutant cybrid cells, 72 h, stronger effect = higher value
[21] = molecular target: NAD(+) hydrolase SARM1 (Homo sapiens) (UniProt Q6SZW1); test: SARM1 TIR NADase inhibitors, cell lysate, NAD-Glo luminescence (AID 1508614;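 active means compound whose remaining NAD level is above about 45 nM, limit read from the data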); settings: SAM-TIR HEK293T lysate NADase, at 1 µM, stronger effect = higher value
[22] = measured here: epithelial PC-3E GFP cell survival
[23] = measured here: mesenchymal TEM4-18 mCherry cell survival
[24] = stronger effect = lower value, cell number ratio, induced over uninduced
[25] = measured here: relative caspase fold change +Dox/-Dox
[26] = measured here: total cells with miR-34 induction, stronger effect = lower value
[27] = measured here: total cells without miR-34 induction
[28] = MELAS cybrid survival, CellTiter-Glo 48 h, stronger effect = higher value
[29] = Rieske KO mouse fibroblast survival, CellTiter-Glo 72 h

Chain of NAD(+) hydrolase SARM1 (Homo sapiens) (Q6SZW1 whole entry, looked up): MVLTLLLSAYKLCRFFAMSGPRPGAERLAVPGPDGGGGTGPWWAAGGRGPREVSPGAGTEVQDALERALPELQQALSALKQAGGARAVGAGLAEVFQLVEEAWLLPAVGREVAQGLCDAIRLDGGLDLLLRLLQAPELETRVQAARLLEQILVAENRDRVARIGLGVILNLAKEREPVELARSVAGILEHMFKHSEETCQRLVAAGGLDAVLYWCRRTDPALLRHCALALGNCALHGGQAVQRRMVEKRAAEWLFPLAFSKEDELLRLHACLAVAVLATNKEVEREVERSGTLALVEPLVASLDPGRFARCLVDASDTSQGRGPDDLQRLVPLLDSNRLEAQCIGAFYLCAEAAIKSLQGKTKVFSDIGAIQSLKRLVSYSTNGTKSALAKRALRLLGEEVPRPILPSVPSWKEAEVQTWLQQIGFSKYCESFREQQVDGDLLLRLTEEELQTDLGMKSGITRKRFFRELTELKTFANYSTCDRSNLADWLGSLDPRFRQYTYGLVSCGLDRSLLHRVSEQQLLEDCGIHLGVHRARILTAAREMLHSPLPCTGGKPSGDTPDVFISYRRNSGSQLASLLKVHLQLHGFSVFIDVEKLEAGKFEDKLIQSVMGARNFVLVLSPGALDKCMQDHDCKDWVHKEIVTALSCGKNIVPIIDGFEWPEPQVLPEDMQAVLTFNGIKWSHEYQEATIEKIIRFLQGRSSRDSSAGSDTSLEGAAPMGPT

In the case of O=c1ccn([C@@H]2O[C@H](CO)[C@@H](O)[C@H]2O)c(=O)[nH]1, the red/green cell ratio (normalised) [1] is reported as 0.9 (inactive), the normalised cell number [1, 22] is reported as 1 and the normalised cell number [1, 23] is reported as 0.9. For the same compound, the outcome [2] was “inactive”, the outcome [3] was “inactive” and the outcome [4] was “inactive”. The outcome [5] was “inactive”, the outcome [6] was “inactive” and the outcome [7] was “inactive”. For the same compound, the outcome [8] was “inactive”.

In the case of CC(C)C(C)/C=C/C(C)C1CCC2C3=CC=C4CC(O)CCC4(C)C3CCC21C (stereo unspecified), the red/green cell ratio (normalised) [1] is reported as 0.85 (inactive), the normalised cell number [1, 22] is reported as 1 and the normalised cell number [1, 23] is reported as 0.85. The outcome [2] was “inactive”, the outcome [3] was “inactive” and the outcome [4] was “inactive”. For the same compound, the outcome [5] was “inactive”, the outcome [6] was “inactive” and the outcome [7] was “inactive”. For the same compound, the outcome [9] was “inactive” and the outcome [8] was “inactive”.

In the case of CC(=O)NC(CS)C(=O)O (stereo unspecified), the red/green cell ratio (normalised) [1] is reported as 1.09 (inactive), the normalised cell number [1, 22] is reported as 1.24 and the normalised cell number [1, 23] is reported as 1.36. The outcome [2] was “inactive”, the outcome [10] was “inactive” and the outcome [3] was “inactive”. The outcome [4] was “inactive”, the outcome [6] was “inactive” and the outcome [7] was “inactive”. For the same compound, the outcome [9] was “inactive” and the outcome [8] was “inactive”.

In the case of CC1(C)O[C@@H]2CC3C4CCC5=CC(=O)C=C[C@]5(C)C4[C@@H](O)C[C@]3(C)[C@]2(C(=O)CO)O1 (stereo partly specified), the red/green cell ratio (normalised) [1] is reported as 0.93 (inactive), the normalised cell number [1, 22] is reported as 1.22 and the normalised cell number [1, 23] is reported as 1.14. For the same compound, the fold change [11, 24] was 0.861 (inactive), the fold change [11, 25] was 1.01 and the cell count [11, 26] was 5940. For the same compound, the cell count [11, 27] was 6900.

With CC(C)NC[C@H](O)COc1cccc2ccccc12 the period change [12] was 0.145 h (inactive), the parasite load remaining [13] was 76% (inactive) and 69.1% (inactive) and 147% (inactive) and the viability [13] was 78.7% and 93.4% and 161%. For the same compound, the inhibition [14] was -3% (inactive), the fluorescence ratio (interference) [15] was 1 (inactive) and the red/green cell ratio (normalised) [1] was 1.36 (inactive). For the same compound, the normalised cell number [1, 22] was 1, the normalised cell number [1, 23] was 1.37 and the remaining activity [16] was 97% (inactive). The fold fluorescence [17] was 1.64 [at 192.8 µM] (inactive), the outcome [18] was “inactive” and the z-score [19, 28] was -0.245 (inactive). The z-score [19, 29] was -0.593 and the z-score [20] was -0.055 (inactive) and 0.085 (inactive) and -0.035 (inactive).

For COc1ccc2nc3cc(Cl)ccc3c(Nc3cc(CN4CCCC4)c(O)c(CN4CCCC4)c3)c2n1, the red/green cell ratio (normalised) [1] was 1.19 (inactive), the normalised cell number [1, 22] was 0.83 and the normalised cell number [1, 23] was 0.98. The AC50 [2] was 9.34 µM (active), the outcome [10] was “inactive” and the AC50 [3] was 20.9 µM (active). The AC50 [5] was 13.2 µM (active), the AC50 [6] was 7.42 µM (active) and the outcome [7] was “inactive”. For the same compound, the AC50 [9] was 11.8 µM (active), the IC50 [8] was 10.5 µM (active) and the fold change [11, 24] was 1.01 (inactive). It also gave a fold change [11, 25] of 0.832, a cell count [11, 26] of 2320 and a cell count [11, 27] of 2290. The remaining NAD [21] was 10 nM (inactive).

In the case of N#CC(c1ccc(Cl)cc1)c1c(Cl)cc(-n2ncc(=O)[nH]c2=O)cc1Cl (stereo unspecified), the parasite load remaining [13] is reported as 30.6% (inactive), the viability [13] is reported as 99% and the red/green cell ratio (normalised) [1] is reported as 0.84 (inactive). For the same compound, the normalised cell number [1, 22] was 1.03, the normalised cell number [1, 23] was 0.86 and the AC50 [10] was 23.5 µM (active). For the same compound, the outcome [5] was “inactive”, the AC50 [7] was 13.2 µM (active) and the outcome [9] was “inactive”. For the same compound, the fold change [11, 24] was 0.879 (inactive) and 0.842 (inactive), the fold change [11, 25] was 1.15 and 1.36 and the cell count [11, 26] was 7450 and 8470. For the same compound, the cell count [11, 27] was 8480 and 10000, the z-score [19, 28] was -0.404 (inactive) and -1.37 (inactive) and -0.711 (inactive) and the z-score [19, 29] was 0.144 and -0.703 and -0.429. For the same compound, the remaining NAD [21] was 10 nM (inactive) and the z-score [20] was -0.445 (inactive).
